Shown are actives, neighbours in structure and some others; about 4.8% of the full set was active somewhere.
hgDAF12 agonist: H. glycines DAF-12 receptor agonists, primary screen, cell-based, luminescence, HEK293, GAL4 fusion, UAS-luciferase; Nuclear hormone receptor DAF-12 (Heterodera glycines), GAL4 fusion; HEK293 GAL4-hgDAF12 UAS-luciferase reporter, agonist luminescence; normalized to butyrate control; activation, % at 6.8 µM; 370,000 tested, 1.8% active;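 active = activation above a cutoff set at the mean of all screened compounds plus 3 SD, cut at about 10% in these data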
ssDAF-12 act: S. stercoralis DAF-12 nuclear receptor activators, primary screen, cell-based, luminescence, HEK293, GRIP1 co-expression, lit1-tk-luc; Nuclear hormone receptor DAF-12 (Strongyloides stercoralis); HEK293 ssDAF-12/GRIP1 lit1-tk-luc reporter; % of 3 µM dafachronic acid response; activation, % at 6.8 µM; 370,000 tested, 1% active;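 active = activation above the mean over all tested compounds plus 3 SD, cut at about 0.9% in these data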
Rev-erbA mod: modulators of Rev-erb alpha DNA binding, primary screen, biochemical, FITC-DNA, fluorescence polarization, uHTS | activity, % at 10 µM | Nuclear receptor subfamily 1 group D member 1 (Homo sapiens), P20393 | AID 1259318, 2017 | 370,000 tested, 0.79% active | Rev-erbα–FITC-DNA binding, 90 min;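 active = activity above about 14%, limit read from the data; passing the limit was not always enough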
DAX1 inh-1: DAX1 (NR0B1) inhibitors, primary screen, cell-based, HEK293, Gal4-DAX1, luciferase luminescence. HEK293 Gal4-DAX1 luciferase reporter. 340,000 tested, 0.99% active. inhibition, % at 6.75 µM. Nuclear receptor subfamily 0 group B member 1 (Homo sapiens), P51843;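 active = inhibition above the mean over all tested compounds plus 3 SD, cut at about 4.2% in these data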;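 note: inhibition shows as a rise in luminescence from relieved DAX1 repression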
hcDAF12 agonist: H. contortus DAF-12 nuclear receptor activators, primary screen, cell-based, luminescence, HEK293, lit1-tk-luc reporter | HEK293 hcDAF-12 lit1-tk-luc reporter; 0% DMSO, 100% Δ7-dafachronic acid | activation, % at 6.8 µM | 370,000 tested, 1.4% active | AID 652067, 2013;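 active = activation above the mean of all tested compounds plus 3 SD, cut at about 5.5% in these data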
DAX1 inh-2: DAX1 (NR0B1) inhibitors on StAR promoter, primary screen, cell-based, luminescence, SF-1 (NR5A1), full-length DAX-1. inhibition, % at 6.8 µM. AID 652010, 2013. HEK293T StAR-luciferase reporter, SF-1/DAX-1 repression relief. 370,000 tested, 1.1% active;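 active = inhibition above the mean over all tested compounds plus 3 SD, cut at about 3.6% in these data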;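 note: higher inhibition means more luminescence from relief of DAX-1 repression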
Each line names hits and unclear results; the compound was inactive in the other large screens.

O=C(C(=O)N1CCN(S(=O)(=O)c2cccc(C(F)(F)F)c2)CC1)c1cccc(C(F)(F)F)c1	none (no result: DAX1 inh-1)
Cc1cc(-n2c(C)cc(C(=O)CN3C(=O)NC4(CCCCC4)C3=O)c2C)no1	none
Cc1ccc(-n2c(C)cc(C(=O)CSc3nnnn3C)c2C)cc1	hgDAF12 agonist 12
CC(C)[C@@H]1NC(=O)[C@H]2C[C@@]3(c4ccccc4)c4ccccc4N[C@H]3N2C1=O	none (no result: DAX1 inh-1)
Cc1ccc(C(=O)Nc2ccc3cn[nH]c3c2)cc1S(=O)(=O)N1CCCCC1	hcDAF12 agonist 6.1
N=c1n(CCN2CCCCC2)c2ccccc2n1CC(O)c1ccco1 (stereo unspecified)	DAX1 inh-1 5.1
CN1CC=C(c2ccccc2)N(c2ccc(Br)cc2)C1=O	none (no result: DAX1 inh-1)
COC(=O)[C@]12C[C@H](CC(=O)N3CCOCC3)C(=O)N(CCc3ccc(OC)c(OC)c3)C1=C[C@H](C1CCCC1)O[C@@H]2C	none (no result: DAX1 inh-1)
COCCN1Cc2cc(C(=O)OC)c3c(c2C1=O)c1ccccc1n3S(=O)(=O)c1ccc(OC)cc1	none (no result: DAX1 inh-1)
COC(=O)c1ccccc1NC(=O)C12CCC(C)(C(=O)O1)C2(C)C (stereo unspecified)	ssDAF-12 act 1.9
O=C(N/N=C/c1ccc(F)cc1)c1ccccc1	hgDAF12 agonist 13, DAX1 inh-1 5.2
Clc1cccc(/C=N/Nc2nc(Cl)nc3ccccc23)c1	hcDAF12 agonist 6.6
O=C(/C=C/c1cccc(F)c1)OCC(=O)N1CCCc2ccccc21	none
COc1ccc(Cc2c(-c3ccccc3)nc3c4ccccc4ccn23)c(C)c1	hcDAF12 agonist 5.6 (no result: DAX1 inh-1)
COc1ccc(S(=O)(=O)N2CCOC23CCN(S(=O)(=O)c2ccccc2)CC3)cc1	DAX1 inh-1 4.3
O=C(O)c1ccc2c3c(cccc13)C(=O)N(c1cccc3ccccc13)C2=O	DAX1 inh-1 4.5
COc1cc(-c2cc(=O)c3ccc(O)cc3o2)cc(OC)c1OC	none (no result: DAX1 inh-1)
Nc1cccc(N=[N+]([O-])c2cccc(N)c2)c1	hgDAF12 agonist 11
COCC(=O)Nc1ccc(S(=O)(=O)Nc2nccs2)cc1	DAX1 inh-1 4.4
Cc1cccc(C)c1NC(=O)CN1CCCC1	DAX1 inh-1 4.5
COCCNc1nc(Oc2ccc(NC(C)=O)cc2)c2sc(-c3ccccc3)cc2n1	none (no result: DAX1 inh-1)
CC(=O)CSc1nnc(-c2ccc(S(=O)(=O)N3CCOCC3)cc2)n1C	DAX1 inh-1 5.4
Cc1cc(O)c(C2(C(F)(F)F)NCCNC2=O)cc1C (stereo unspecified)	none
CCn1ncc(Br)c1C(=O)Nc1cccc(F)c1	none
COC(=O)C/C=C/[C@@H](C)[C@H](NC(=O)OCC(Cl)(Cl)Cl)c1ccc(-c2ccccc2)cc1	none (no result: DAX1 inh-1)
COC(=O)[C@]12C[C@H](CC(=O)N3CCCC3)C(=O)N(Cc3ccccc3)C1=C[C@H](C(C)C)O[C@@H]2C1CC1	none (no result: DAX1 inh-1)
Cc1ccc(S(=O)(=O)Nc2nc3ccccc3nc2N2CCOCC2)cc1	none
CCc1c(-c2ccccc2)nc2sc3c(c2c1N)CCCC3	none
C=CCN(CC#Cc1ccccn1)Cc1ccc(OC)cc1OC	none (no result: DAX1 inh-1)
CS(=O)(=O)N(CC(=O)Nc1ccccc1C(=O)N1CCOCC1)c1ccc(Cl)cc1	none
COc1cccc(CCc2nnc(CCC(=O)N3CCCC3c3nccs3)o2)c1 (stereo unspecified)	DAX1 inh-1 4.2
CC(=O)/C=C1\OCc2cc(OCc3ccccc3)ccc21	none (no result: DAX1 inh-1)
CCn1c(=O)n(CC(=O)N2CCOCC2)c(=O)c2ccccc21	none (no result: DAX1 inh-1)
COc1ccc(CNC(=O)c2noc3c2CCCC3)cc1	none
O=C1NC(=Nc2ccccc2)c2c1cccc2[N+](=O)[O-]	ssDAF-12 act 1.3
Cc1occc1C(=O)Nc1ccc(Br)cc1F	hgDAF12 agonist 12

Screening data: PubChem, several laboratories
